PubChem BioAssay (Tox21)
Several values for one entry are separate records, joined by “and”; a condition that tells them apart may be missing. Equal entries are not always repeated. Results filed as inconclusive are left out. Where a call stands in place of a potency, no number is given. Values without a mark were called inactive. Activity calls are given as the source filed them. The call rests on the fitted dose curve; in most records, active means well fitted curve in the direction sought with a large enough effect in the repeat runs; inconclusive means weak or mixed curves; inactive means no such curve, though single readings can be large; an effect the other way counts as inactive or inconclusive.

Legend:
[1] = qHTS RealTime-Glo MT Cell Viability Assay in HepG2 cells - 40 hour (AID 1224870); further: nearly all actives have a fitted effect of over 50% in size
Outline: (§1)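 HepG2 cells mixed with RealTime-Glo MT reagents (NanoLuc plus cell-permeant prosubstrate) were seeded at 600 cells/well, incubated 5 h at 37 C/5% CO2, then pinned with compounds in DMSO; nonlytic luminescence tracked viability during 40 h treatment.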

[2] = A CellTox Green Cytotoxicity Assay to monitor cytotoxicity in HEK293 cells - 40 hour (AID 1224871); further: nearly all actives have a fitted effect of over 45% in size; further: potency means the concentration at half of the fitted maximal effect
Outline: (§2)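 Real-time, in one plate: 600 HEK293 cells/well with dead-cell DNA dye, pinned compound after 5 h, 37 C incubation over 40 h; viable cells give no appreciable fluorescence.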

[3] = qHTS RealTime-Glo MT Cell Viability Assay in HEK293 cells - 16 hour (AID 1224872); further: nearly all actives have a fitted effect of over 50% in size; further: potency means the concentration at half of the fitted maximal effect; on activity change, negative = cytotoxicity: top concentration of the series differs between compounds
Outline: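 Homogeneous bioluminescent viability format in HEK293 cells (600 cells/well). Following 5 h at 37 C/5% CO2, 23 nL compound was pintooled; the signal was measured repeatedly during 40 h incubation.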

[4] = qHTS RealTime-Glo MT Cell Viability Assay in HepG2 cells - 8 hour (AID 1224873); further: nearly all actives have a fitted effect of over 55% in size; further: potency means the concentration at half of the fitted maximal effect
Outline: as §1

[5] = A CellTox Green Cytotoxicity Assay to monitor cytotoxicity in HEK293 cells - 24 hour (AID 1224875); further: series mostly up to about 77 µM; nearly all actives have a fitted effect of over 45% in size
Outline: as §2

[6] = A CellTox Green Cytotoxicity Assay to monitor cytotoxicity in HepG2 cells - 16 hour (AID 1224876); further: nearly all actives have a fitted effect of over 45% in size
Outline: (§3)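 Cytotoxicity was tracked as dead-cell DNA fluorescence in HepG2 cells treated with test compounds at 37 C; each time-point value comes from one kinetic series spanning 0, 8, 16, 24, 32 and 40 h.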

[7] = qHTS RealTime-Glo MT Cell Viability Assay in HepG2 cells - 32 hour (AID 1224877); further: nearly all actives have a fitted effect of over 55% in size
Outline: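 Cell number in HepG2 cultures estimated from NanoLuc luminescence generated by metabolic reduction of a prosubstrate by living cells. The homogeneous, nonlytic format allowed repeated reads at 0, 8, 16, 24, 32 and 40 h of compound exposure.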

[8] = A CellTox Green Cytotoxicity Assay to monitor cytotoxicity in HepG2 cells - 24 hour (AID 1224878); further: nearly all actives have a fitted effect of over 45% in size
Outline: as §3

[9] = A CellTox Green Cytotoxicity Assay to monitor cytotoxicity in HepG2 cells - 40 hour (AID 1224879); further: nearly all actives have a fitted effect of over 40% in size
Outline: as §3

[10] = qHTS RealTime-Glo MT Cell Viability Assay in HEK293 cells - 40 hour (AID 1224874); conditions: RealTime-Glo luminescence; max response: active compounds read low; further: nearly all actives have a fitted effect of over 50% in size; further: potency means the concentration at half of the fitted maximal effect
Outline: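 Kinetic, non-lysing viability readout. Seed HEK293 (600/well) with reagent, incubate 5 h at 37 C/5% CO2, pin 23 nL compound in DMSO, incubate at 37 C, read luminescence at 0, 8, 16, 24, 32, 40 h.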

Compound: CCOC(C)(C)C
- Potency [1]: inactive
- Potency [2]: inactive
- Potency [3]: inactive
- Potency [4]: inactive
- Potency [5]: inactive
- Potency [6]: inactive
- Potency [7]: inactive
- Potency [8]: inactive
- Potency [9]: inactive

Compound: CCOC(=O)Nc1ccc(NCc2ccc(F)cc2)nc1N
- Potency [1]: inactive
- Potency [2]: inactive
- Potency [3]: inactive
- Potency [4]: inactive
- max response [10]: -2.14%
- Potency [6]: inactive
- Potency [7]: inactive
- Potency [8]: inactive
- Potency [9]: inactive

Compound: CC(=O)OCC(=O)[C@@]1(O)CC[C@H]2[C@@H]3CCC4=CC(=O)CC[C@]4(C)[C@H]3C(=O)C[C@@]21C
- Potency [1]: inactive
- Potency [2]: inactive
- Potency [3]: inactive
- Potency [4]: inactive
- Potency [5]: inactive
- Potency [6]: inactive
- Potency [7]: inactive
- Potency [8]: inactive
- Potency [9]: inactive

Compound: CN1CCCC1
- Potency [1]: inactive
- Potency [2]: inactive
- Potency [3]: inactive
- Potency [4]: inactive
- Potency [5]: inactive
- Potency [6]: inactive
- Potency [7]: inactive
- Potency [8]: inactive
- Potency [9]: inactive

Compound: CO[Si](CCCOCC1CO1)(OC)OC (configuration not stated)
- Potency [1]: inactive
- Potency [2]: inactive
- Potency [3]: inactive
- Potency [4]: inactive
- max response [10]: 0.892% and 6.22%
- Potency [6]: inactive
- Potency [7]: inactive
- Potency [8]: inactive
- Potency [9]: inactive

Compound: CCOC(=O)c1ccc(C)cc1
- Potency [1]: inactive
- Potency [2]: inactive
- Potency [3]: inactive
- Potency [4]: inactive
- max response [10]: 8.25%
- Potency [6]: inactive
- Potency [7]: inactive
- Potency [8]: inactive
- Potency [9]: inactive

Compound: CCCCNC(=O)NCCCC
- Potency [1]: inactive
- Potency [2]: inactive
- Potency [3]: inactive
- max response [10]: -3.77%
- Potency [5]: inactive
- Potency [6]: inactive
- Potency [7]: inactive
- Potency [8]: inactive
- Potency [9]: inactive

Compound: CC(C)(C)c1ccc(O)c(O)c1
- Potency [1]: inactive
- Potency [2]: 38.9 µM (active)
- Potency [3]: 25.4 µM (active) and 13.8 µM (active)
- Potency [4]: 34.7 µM (active)
- Potency [10]: 20.2 µM (active) and 36 µM (active)
- Potency [6]: inactive
- Potency [8]: inactive
- Potency [9]: inactive

Compound: Cn1c(N)c(N=O)c(=O)n(C)c1=O
- Potency [1]: inactive
- Potency [2]: inactive
- Potency [3]: inactive
- max response [10]: 4.01%
- Potency [5]: inactive
- Potency [6]: inactive
- Potency [7]: inactive
- Potency [8]: inactive
- Potency [9]: inactive

Compound: CC(C)c1cc2c(cc1S(=O)(=O)O)[C@@]1(C)CCC[C@@](C)(C(=O)O)[C@@H]1CC2
- Potency [1]: inactive
- Potency [2]: inactive
- Potency [3]: inactive
- Potency [4]: inactive
- Potency [5]: inactive
- Potency [6]: inactive
- Potency [7]: inactive
- Potency [8]: inactive
- Potency [9]: inactive

Compound: CCCC(=O)O[C@]1(C(=O)CO)CC[C@H]2[C@@H]3CCC4=CC(=O)CC[C@]4(C)[C@H]3[C@@H](O)C[C@@]21C
- Potency [1]: inactive
- Potency [2]: inactive
- Potency [3]: inactive
- Potency [4]: inactive
- max response [10]: 0.181%
- Potency [6]: inactive
- Potency [7]: inactive
- Potency [8]: inactive
- Potency [9]: inactive

Compound: C=CCOCC(CC)(CO)COCC=C
- Potency [1]: inactive
- Potency [2]: inactive
- Potency [3]: inactive
- Potency [4]: inactive
- Potency [5]: inactive
- Potency [6]: inactive
- Potency [7]: inactive
- Potency [8]: inactive
- Potency [9]: inactive

Compound: CCN(CC)CCOCCOC(=O)C1(c2ccccc2)CCCC1
- Potency [1]: inactive
- Potency [2]: inactive
- Potency [3]: inactive
- Potency [4]: inactive
- Potency [6]: inactive
- Potency [7]: inactive
- Potency [8]: inactive
- Potency [9]: inactive

Compound: COC(=O)C1=C(C)NC(C)=C(C(=O)OC)C1c1ccccc1[N+](=O)[O-]
- Potency [1]: inactive
- Potency [2]: inactive
- Potency [3]: inactive
- Potency [5]: inactive
- Potency [6]: inactive
- Potency [7]: inactive
- Potency [8]: inactive
- Potency [9]: inactive

Compound: NC(=O)c1ccc([N+](=O)[O-])cc1
- Potency [1]: inactive
- Potency [2]: inactive
- Potency [3]: inactive
- max response [10]: 2.32%
- Potency [5]: inactive
- Potency [6]: inactive
- Potency [7]: inactive
- Potency [8]: inactive
- Potency [9]: inactive

Compound: CC(=O)Nc1ccc(S(N)(=O)=O)cc1
- Potency [1]: inactive
- Potency [2]: inactive
- Potency [4]: inactive
- max response [10]: 14.7%
- Potency [5]: inactive
- Potency [6]: inactive
- Potency [7]: inactive
- Potency [8]: inactive
- Potency [9]: inactive

Compound: CC(=O)OCC(CCn1cnc2cnc(N)nc21)COC(C)=O
- Potency [1]: inactive
- Potency [2]: inactive
- Potency [3]: inactive
- Potency [6]: inactive
- Potency [7]: inactive
- Potency [8]: inactive
- Potency [9]: inactive

Compound: O=C1CCCC(=O)C1
- Potency [1]: inactive
- Potency [2]: inactive
- Potency [3]: inactive
- max response [10]: 1.44%
- Potency [5]: inactive
- Potency [6]: inactive
- Potency [7]: inactive
- Potency [8]: inactive
- Potency [9]: inactive

Compound: O=C1OC(=O)C2CCCCC12 (configuration not stated)
- Potency [1]: inactive
- Potency [2]: inactive
- Potency [3]: inactive
- max response [10]: 1.13%
- Potency [5]: inactive
- Potency [6]: inactive
- Potency [7]: inactive
- Potency [8]: inactive
- Potency [9]: inactive

Compound: CCC(C)S (configuration not stated)
- activity change, negative = cytotoxic [1]: 2.53% [at 2.72 µM]
- cytotoxicity increase [2]: -0.869% [at 2.72 µM]
- activity change, negative = cytotoxicity [3]: 0.797% [at 2.72 µM]
- max response [10]: 2.1%
- cytotoxicity increase [6]: 0.507% [at 2.72 µM]
- activity change, negative = cytotoxic [7]: -0.778% [at 2.72 µM]
- cytotoxicity [8]: 1.18% [at 2.72 µM]
- cytotoxicity increase [9]: -0.0934% [at 2.72 µM]

Compound: CCCCCCCCS(=O)(=O)Cl
- Potency [1]: inactive
- Potency [2]: inactive
- Potency [3]: inactive
- max response [10]: 19.7%
- Potency [5]: inactive
- Potency [6]: inactive
- Potency [7]: inactive
- Potency [8]: inactive
- Potency [9]: inactive

Compound: OC[C@]1(O)OC[C@@H](O)[C@H](O)[C@@H]1O
- Potency [1]: inactive
- Potency [2]: inactive
- Potency [4]: inactive
- max response [10]: 0.06% and 3.11%
- Potency [5]: inactive
- Potency [6]: inactive
- Potency [7]: inactive
- Potency [8]: inactive
- Potency [9]: inactive

Compound: O=C(O)CN(CCOCCOCCN(CC(=O)O)CC(=O)O)CC(=O)O
- activity change, negative = cytotoxic [1]: 0.968% [at 0.29 µM]
- cytotoxicity increase [2]: 0.853% [at 0.29 µM]
- activity change, negative = cytotoxicity [3]: -0.382% [at 0.29 µM]
- max response [10]: 6.77%
- activity change [5]: 5.13% [at 0.29 µM, active compounds read high]
- cytotoxicity increase [6]: -23.6% [at 0.29 µM]
- activity change, negative = cytotoxic [7]: 3% [at 0.29 µM]
- cytotoxicity [8]: -22.1% [at 0.29 µM]
- cytotoxicity increase [9]: -20% [at 0.29 µM]

Compound: CN1CCN(c2cc3c(cc2F)c(=O)c(C(=O)O)cn3-c2ccc(F)cc2)CC1
- Potency [1]: inactive
- Potency [2]: inactive
- Potency [4]: inactive
- max response [10]: -0.934%
- Potency [5]: inactive
- Potency [6]: inactive
- Potency [7]: inactive
- Potency [8]: inactive
- Potency [9]: inactive

Compound: CC(C)OC(=O)c1ccccc1
- Potency [1]: inactive
- Potency [2]: inactive
- Potency [3]: inactive
- Potency [5]: inactive
- Potency [6]: inactive
- Potency [7]: inactive
- Potency [8]: inactive
- Potency [9]: inactive

Compound: CCCCCOC(=O)CCCCC
- Potency [1]: inactive
- Potency [2]: inactive
- Potency [3]: inactive
- max response [10]: 7.06%
- Potency [6]: inactive
- Potency [7]: inactive
- Potency [8]: inactive
- Potency [9]: inactive

Compound: CCC(C)C1CCCCC1=O (configuration not stated)
- Potency [1]: inactive
- Potency [2]: inactive
- Potency [3]: inactive
- max response [10]: 7.3%
- Potency [5]: inactive
- Potency [6]: inactive
- Potency [7]: inactive
- Potency [8]: inactive
- Potency [9]: inactive

Compound: COC(=O)c1ccc(C)cc1C1=NC(C)(C(C)C)C(=O)N1 (configuration not stated)
- Potency [1]: inactive
- Potency [2]: inactive
- Potency [4]: inactive
- max response [10]: 5.2%
- Potency [5]: inactive
- Potency [6]: inactive
- Potency [7]: inactive
- Potency [8]: inactive
- Potency [9]: inactive

Compound: C[N+](C)(C)CCCCCC[N+](C)(C)C
- Potency [1]: inactive
- Potency [2]: inactive
- Potency [3]: inactive
- Potency [5]: inactive
- Potency [6]: inactive
- Potency [7]: inactive
- Potency [8]: inactive
- Potency [9]: inactive
